From PubChem BioAssay (NCATS)
Inconclusive results are not listed. Entries that show only a call come without a potency. The source made the active and inactive calls. Unless noted, the call rests on the fitted dose curve; in most records, active means well fitted curve in the direction sought with a large enough effect; inconclusive means small, poorly fitted or top-dose-only effect, or another doubt; inactive means no such curve, though single readings can be large; an effect the other way counts as inactive or inconclusive.

Target: Calcium and integrin-binding protein 1 (Homo sapiens) (UniProt Q99828)
Sequence (Q99828 whole entry, looked up): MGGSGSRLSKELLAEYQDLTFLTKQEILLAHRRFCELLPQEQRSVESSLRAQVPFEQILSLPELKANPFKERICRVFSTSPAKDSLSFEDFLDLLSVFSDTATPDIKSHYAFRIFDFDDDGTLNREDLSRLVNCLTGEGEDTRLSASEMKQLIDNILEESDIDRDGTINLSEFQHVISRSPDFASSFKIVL
Assay: Confirmatory qHTS for Identification of Calcium Integrin Binding Protein 1 (CIB1) Competitor (AID 1508617); further: nearly all actives have a fitted effect of over 65% in size
Conditions: CIB1 binding competition assay, biochemical qHTS
Summary of the method: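 Confirmatory qHTS measures displacement of a FITC-alphaIIb peptide (100 nM) from CIB1-GST (1 uM) by fluorescence polarization. Calcium-containing HEPES buffer, pH 7.4; two 15 min room-temperature incubations.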
Potency means the concentration at half of the fitted maximal effect.

| Compound | Potency |
| --- | --- |
| Cc1c(Cc2ccc3ccccc3n2)c2cc(F)ccc2n1CC(=O)O | 50.1 µM (active) |
| CC(=O)NC(Cc1c[nH]c2ccccc(=O)c12)C(=O)O (stereo unspecified) | 44.7 µM (active) |
| COc1ccc(CC(NC(C)=O)C(=O)O)cc1 (stereo unspecified) | 50.1 µM (active) |

Target: Calcium and integrin-binding protein 1 (Homo sapiens) (UniProt Q99828)
Assay: Primary qHTS for Identification of Calcium Integrin Binding Protein 1 (CIB1) Competitor (AID 1508620)
Conditions: CIB1-GST / FITC-alphaIIb peptide fluorescence polarization; series mostly up to 57.7 µM
Summary of the method: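 Fluorescence polarization competition: GST-tagged CIB1 (1 uM final) preincubated with compound 15 min at room temperature, then FITC-labelled alphaIIb peptide (100 nM final) added. After 15 min at room temperature, polarization read at Ex 480/Em 540.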

| Compound | Potency |
| --- | --- |
| COc1c(C)c(OCC=C(C)C)cc2c1CNC2=O | inactive |
| N#CN1CCC[C@@H](n2nc(-c3ccc(Oc4ccc(F)cc4F)cc3)c(C(N)=O)c2N)C1 | inactive |
| COc1ccc2[nH]c(S(=O)Cc3ncc(C)c(OC)c3C)nc2c1 (stereo unspecified) | inactive |
| COc1cc(O)cc2c1C(=O)OC(C)CCCCCCC2 (stereo unspecified) | inactive |
| CCCCOc1nc(N)c2c(n1)N(Cc1cccc(CN3CCCC3)c1)CC(=O)N2 | inactive |
| Nc1ncnc2c1C(=O)N(c1ccc(C3CCC(CC(=O)O)CC3)cc1)CCO2 (stereo unspecified) | inactive |
| Cc1ncc(Cl)cc1NCc1ccc(C(=O)NC(CC2CCCC2)C(=O)NC2CC2)s1 (stereo unspecified) | inactive |
| CC(=O)O[C@H]1C[C@@]2(C)[C@@H](CC[C@H]3[C@@]4(C)C=CC(=O)[C@@H](C)[C@@H]4[C@H](OC(C)=O)C(=O)[C@@]32C)/C1=C(\CCC=C(C)C)C(=O)O | inactive |
| Cn1cc(-c2c[nH]c3ncnc(N4CCOCC4)c23)cn1 | inactive |
| O=C(/C=C/C=C/c1ccc2c(c1)OCO2)N1CCCCC1 | inactive |
| C[C@@H]1O[C@@H](O[C@@H]2\C=C/C=C\C=C/C=C\C[C@H](C)OC(=O)/C=C\[C@H]3O[C@@H]3C[C@H](O)C[C@]3(O)C[C@@H](O)[C@@H](C(=O)O)[C@H](C2)O3)[C@H](O)[C@H](N)[C@@H]1O | inactive |
| Cc1ccccc1-n1nc(-c2c(-c3ccc(F)cc3)nn3c2NC[C@@H](CO)C3)ccc1=O | inactive |
| CC(=O)OC/C(=C/C(=O)O)CC[C@@H]1C(CO)=CC[C@@H]2C(C)(C)CCC[C@@]12C | inactive |
| Cc1nc(-c2cccnc2)sc1C(=O)Nc1ccccc1-c1cn2c(CN3CCOCC3)csc2n1 | inactive |
| O=C(COCC(=O)N1CCN(C(c2ccccc2)c2ccccc2)CC1)Nc1ccc(Cl)cc1C(=O)O | inactive |
| CCC(CC)CC1(C(=O)Nc2ccccc2SC(=O)C(C)C)CCCCC1 | inactive |
| Cc1c(F)cc(C(=O)NC2CC2)cc1-c1ccc(C(=O)NCC(C)(C)C)cn1 | inactive |
| CC(C)c1ccc2c(c1)CCC1[C@](C)(C(=O)O)CCC[C@]21C (stereo partly specified) | inactive |

| Compound | Potency |
| --- | --- |
| Cc1c(Cc2ccc3ccccc3n2)c2cc(F)ccc2n1CC(=O)O | 44.7 µM (active) |
| CC(C)N(CCCNC(=O)Nc1ccc(C(C)(C)C)cc1)C[C@H]1O[C@@H](n2ccc3c(N)ncnc32)[C@H](O)[C@@H]1O | inactive |
| N#Cc1cccc(-c2c[nH]c3ncnc(N4CCOCC4)c23)c1 | inactive |
| CC(O)C(=O)/C=C/C=C/C(=O)OC1C=C2COC(=O)C2(O)C2(C)CCCC(C)(C)C12 (stereo unspecified) | inactive |
| CNc1nc(C)nc(N[C@H]2CCC[C@@H](C(=O)NCc3ccc(C#N)cc3C(F)(F)F)C2)n1 | inactive |
| CC1(C)CC[C@]2(C(=O)O)CC[C@]3(C)C(=CCC4[C@@]5(C)C[C@@H](O)[C@H](O)[C@@](C)(CO)C5[C@H](O)C[C@]43C)[C@@H]2C1 (stereo partly specified) | inactive |
| Cc1c(-c2ccc3c(c2)OCO3)oc2ccc(C(O)C(C)O)cc12 (stereo unspecified) | inactive |
| Cc1cccc(-c2nn3c(c2-c2ccnc4ccc(C(N)=O)cc24)CCC3)n1 | inactive |
| O=C(O)CC1CCC(c2ccc(-c3ccc(Nc4ccc(C(F)(F)F)nc4)cn3)cc2)CC1 (stereo unspecified) | inactive |
| N#Cc1ccc(C2CCCc3cncn32)cc1 (stereo unspecified) | inactive |
| COC(=O)[C@@H](NC(=O)[C@H](CC(C)C)NC(=O)N(Cc1ccccc1)C[C@@H](O)[C@H](Cc1ccccc1)NC(=O)OC(C)(C)C)C(C)C | inactive |
| CC(C)[C@](O)(c1ccc2cc(OC(F)F)c(OC(F)F)cc2c1)c1cn[nH]n1 | inactive |
| CC(C)=CCc1c(O)cc2oc3cc(C)cc(O)c3c2c1C | inactive |
| C=C1C[C@@]2(O)O[C@@]3(C[C@H]2C(C)C)[C@@H](C)CC[C@@H]13 | inactive |
| COCCCc1sc(-c2ccccc2)nc1C(=O)Nc1ccccc1-c1nc2cc(CN3CCCC3)cnc2s1 | inactive |
| COc1cccc2c1c(O)c(C(=O)N(C)c1ccc(C(F)(F)F)cc1)c(=O)n2C | inactive |
| CCc1cccc2c3c([nH]c12)[C@@](CC)(CC(=O)O)OCC3 | inactive |

Target: Cytochrome P450 2D6 (Homo sapiens) (UniProt P10635)
Sequence (P10635 whole entry, looked up): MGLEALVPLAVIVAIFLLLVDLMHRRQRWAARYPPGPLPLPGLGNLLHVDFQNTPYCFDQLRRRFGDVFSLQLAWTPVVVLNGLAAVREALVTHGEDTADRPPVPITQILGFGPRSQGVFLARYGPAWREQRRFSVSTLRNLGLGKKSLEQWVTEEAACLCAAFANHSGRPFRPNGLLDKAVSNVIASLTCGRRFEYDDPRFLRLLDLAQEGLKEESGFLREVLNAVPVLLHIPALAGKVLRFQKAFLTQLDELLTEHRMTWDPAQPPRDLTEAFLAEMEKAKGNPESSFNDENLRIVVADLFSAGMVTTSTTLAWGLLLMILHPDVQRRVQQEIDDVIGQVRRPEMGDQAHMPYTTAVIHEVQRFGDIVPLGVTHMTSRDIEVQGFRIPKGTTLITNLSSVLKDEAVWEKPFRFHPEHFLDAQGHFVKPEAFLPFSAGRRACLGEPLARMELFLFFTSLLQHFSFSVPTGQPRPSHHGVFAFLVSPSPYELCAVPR
Assay: Cytochrome P450 family 2 subfamily D member 6 (CYP2D6) small molecule antagonists: luciferase biochemical (cell-free) qHTS assay (AID 1645840; active means well fitted curve in the direction sought with a large enough effect in the repeat runs; an effect the other way counts as inactive or inconclusive; further: nearly all actives have a fitted effect of over 55% in size)
Conditions: P450-Glo CYP2D6 enzyme, luciferin luminescence, 1 h; series mostly up to 57.4 µM
Summary of the method: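 P450-Glo CYP2D6 system: proluciferin substrate converted by enzyme to luciferin, read by luminescence proportional to activity. Enzyme-substrate mix with compound 10 min at room temperature, then NADPH regeneration 1 h before detection reagent.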

| Compound | Potency |
| --- | --- |
| CCCCOc1nc(N)c2c(n1)N(Cc1cccc(CN3CCCC3)c1)CC(=O)N2 | 3.38 µM (active) |
| Nc1ncnc2c1C(=O)N(c1ccc(C3CCC(CC(=O)O)CC3)cc1)CCO2 (stereo unspecified) | inactive |
| Cc1ccccc1-n1nc(-c2c(-c3ccc(F)cc3)nn3c2NC[C@@H](CO)C3)ccc1=O | inactive |
| O=C(COCC(=O)N1CCN(C(c2ccccc2)c2ccccc2)CC1)Nc1ccc(Cl)cc1C(=O)O | inactive |
| CCC(CC)CC1(C(=O)Nc2ccccc2SC(=O)C(C)C)CCCCC1 | inactive |
| Cc1c(F)cc(C(=O)NC2CC2)cc1-c1ccc(C(=O)NCC(C)(C)C)cn1 | inactive |
| N#Cc1ccc(C2CCCc3cncn32)cc1 (stereo unspecified) | 17.5 µM (active) |
| COc1cccc2c1c(O)c(C(=O)N(C)c1ccc(C(F)(F)F)cc1)c(=O)n2C | inactive |
